Laboratory results reported in PubChem BioAssay (Tox21).
Values without a mark were called inactive. Records with an inconclusive call do not appear. A call without a number means that no potency is given here. Active and inactive are the calls of the source. Calls follow the shape of the full dose curve.

What was measured:
[1] = biological target: Acetylcholinesterase (Homo sapiens) (UniProt P22303); test: Acetylcholinesterase (AChE) small molecule antagonists: colormetric cell-based qHTS assay (AID 1347395); settings: SH-SY5Y cells AChE activity, colorimetric (Ellman); series mostly up to 115 µM; also: nearly all actives have a fitted effect of over 30% in size
Sequence of Acetylcholinesterase (Homo sapiens) (P22303 whole entry, looked up): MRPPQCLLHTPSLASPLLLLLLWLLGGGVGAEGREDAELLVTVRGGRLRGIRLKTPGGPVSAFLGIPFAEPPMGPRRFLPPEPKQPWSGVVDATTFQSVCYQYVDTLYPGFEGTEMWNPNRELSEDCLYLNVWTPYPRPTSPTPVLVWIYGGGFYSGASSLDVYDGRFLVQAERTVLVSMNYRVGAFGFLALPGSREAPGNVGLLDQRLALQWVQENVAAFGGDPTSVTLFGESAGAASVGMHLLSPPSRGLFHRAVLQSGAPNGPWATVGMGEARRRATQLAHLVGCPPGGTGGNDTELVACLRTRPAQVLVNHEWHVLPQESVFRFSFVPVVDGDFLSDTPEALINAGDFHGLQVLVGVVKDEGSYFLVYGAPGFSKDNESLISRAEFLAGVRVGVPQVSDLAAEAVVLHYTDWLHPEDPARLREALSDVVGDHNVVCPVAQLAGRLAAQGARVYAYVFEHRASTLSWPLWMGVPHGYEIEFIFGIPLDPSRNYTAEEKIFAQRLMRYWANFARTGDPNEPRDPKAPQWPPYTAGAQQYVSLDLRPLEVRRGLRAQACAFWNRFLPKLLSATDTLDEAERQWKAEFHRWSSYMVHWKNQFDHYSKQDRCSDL
Method in brief: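 After overnight attachment at 37 C, SH-SY5Y cells get 30 min compound exposure; detection cocktail (acetylthiocholine, DTNB) then incubates 90 min at 37 C, and absorbance reflects AChE-generated thiocholine.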

[2] = biological target: Acetylcholinesterase (Homo sapiens) (UniProt P22303); test: Acetylcholinesterase (AChE) small molecule antagonists: enzyme-based qHTS assay (AID 1347397); settings: Potency: AChE enzyme activity inhibition; outcome: AChE enzyme activity inhibition; series mostly up to 115 µM; also: nearly all actives have a fitted effect of over 55% in size
Method in brief: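 rhAChE 50 mU/mL (dispensed) + cpd or DMSO, 30 min RT; add DTNB/acetylthiocholine cocktail, 10 min RT; colorimetric thiocholine readout. qHTS, 1536-well format.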

[3] = biological target: Acetylcholinesterase (Homo sapiens) (UniProt P22303); test: Acetylcholinesterase (AChE) small molecule antagonists: fluorescence cell-based qHTS assay (AID 1347398); settings: SH-SY5Y cells; Potency: AChE activity; outcome: AChE activity; series mostly up to 115 µM; also: nearly all actives have a fitted effect of over 50% in size
Method in brief: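 Read-out is Thiolite Green fluorescence at Ex/Em = 490/520 nm, formed by reaction with thiocholine released when cellular AChE in SH-SY5Y cells hydrolyzes acetylthiocholine. Compounds were preincubated 30 min at 37 C before substrate.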

[4] = biological target: Acetylcholinesterase (Homo sapiens) (UniProt P22303); test: Acetylcholinesterase (AChE) small molecule antagonists: enzyme-based qHTS assay with human liver microsomes (AID 1347399); settings: Potency: qHTS inhibition; outcome: qHTS inhibition; series mostly up to 115 µM; also: nearly all actives have a fitted effect of over 60% in size
Method in brief: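 Recombinant human AChE (50 mU/mL in the enzyme mix) and human liver microsomes (0.25 mg/mL final) were preincubated with compound and NADPH (0.25 mg/mL final) for 30 min at 37 C. Acetylthiocholine/DTNB was then added; thiocholine was read colorimetrically after 10 min at room temperature.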
Potency is read from the fitted curve at half-maximal effect.

Compound	Potency [1]	Potency [2]	Potency [3]	Potency [4]	activity, negative = inhibition [1]	activity change, negative = inhibition [2]	activity change, negative = inhibition [3]	activity change, negative = inhibition [4]
CC(C)(O)c1ccc(CNC(=O)c2cccnc2Oc2ccc(F)cc2)cc1	inactive	inactive	inactive	inactive				
COC(C(=O)O)c1ccccc1 (configuration not stated)	inactive	inactive	inactive	inactive				
O=C(O)/C=C/c1ccc(/C=C/C(=O)O)cc1	inactive	inactive	inactive	inactive				
CCN(CC)C(=O)N1CCN(C)CC1	inactive	inactive	inactive	inactive				
COc1cnc(NS(=O)(=O)c2ccc(N)cc2)nc1	inactive	inactive	inactive	inactive				
COC(=O)CS	inactive	inactive	inactive	inactive				
CCCC(=O)C(=O)O	inactive	inactive	inactive	inactive				
Cc1cc(N)c(S(=O)(=O)O)cc1Cl	inactive	inactive	inactive	inactive				
CC(=O)Nc1ncc([N+](=O)[O-])s1	inactive	inactive	inactive	inactive				
CCCC(=O)OCc1ccccc1	inactive	inactive	inactive	inactive				
N#CC1(c2ccc(F)cc2)CCC(=O)CC1	inactive	inactive	inactive	inactive				
COC(=O)c1cc(S(N)(=O)=O)ccc1OC	inactive	inactive	inactive	inactive				
CC(=O)S[C@H](C(=O)N[C@H]1Cc2ccccc2[C@H]2CCC[C@@H](C(=O)O)N2C1=O)C(C)C	inactive	inactive	inactive	inactive				
CC(=O)N(CC(=O)N(C)C)c1ccccc1	inactive	inactive	inactive	inactive				
CCOC(=O)c1ccccc1O	inactive	inactive	inactive	inactive				
CCCCOC(=O)C(C)CC (configuration not stated)	inactive	inactive	inactive	inactive				
CC(C)(O)c1ccccc1	inactive	inactive	inactive	inactive				
O=C1CCC(=O)N1Cl	inactive	inactive	inactive	inactive				
CC(CN=Cc1ccccc1O)N=Cc1ccccc1O (configuration not stated)	inactive	inactive	inactive	inactive				
CN1CCN(C2=Nc3ccccc3Sc3ccc(Cl)cc32)CC1	inactive	inactive	inactive	inactive				
CC(C)CC(O)Cc1ccccc1 (configuration not stated)	inactive	inactive	inactive	inactive				
CCC(C=O)CC	inactive	inactive	inactive	inactive				

Compound	Potency [1]	Potency [2]	Potency [3]	Potency [4]	activity, negative = inhibition [1]	activity change, negative = inhibition [2]	activity change, negative = inhibition [3]	activity change, negative = inhibition [4]
CC1CCc2nccnc21 (configuration not stated)	inactive	inactive	inactive	inactive				
CCCCC(CC)CNCC(CC)CCCC (configuration not stated)	inactive	inactive	inactive	inactive				
Cc1ccc(S)cc1	inactive	inactive	inactive	inactive				
C[C@@H]1C[C@H]2[C@@H]3CCC4=CC(=O)C=C[C@]4(C)[C@@]3(Cl)[C@@H](O)C[C@]2(C)[C@@]1(OC(=O)c1ccco1)C(=O)CCl	inactive	inactive	inactive	inactive				
CC[C@H]1OC(=O)[C@H](C)[C@@H](O[C@H]2C[C@@](C)(OC)[C@@H](O)[C@H](C)O2)[C@H](C)[C@@H](O[C@@H]2O[C@H](C)C[C@H](N(C)C)[C@H]2O)[C@](C)(OC)C[C@@H](C)C(=O)[C@H](C)[C@@H](O)[C@]1(C)O	inactive	inactive	inactive	inactive				
CCCCCOC(=O)CCCCC	inactive	inactive	inactive	inactive				
C/C=C(\C)C(=O)OCC/C=C\CC	inactive	inactive	inactive	inactive				
Cc1ccc(S(=O)(=O)C(I)I)cc1	inactive	inactive	inactive	inactive				
Cc1c(Cl)cccc1Nc1ccccc1C(=O)O	inactive	inactive	inactive	inactive				
Cc1ccc(N)nc1	inactive	inactive	inactive	inactive				
OC(CCN1CCCCC1)(c1ccccc1)C1CC2C=CC1C2 (configuration not stated)	inactive	inactive	inactive	inactive				
CCOC(OCC)C(=O)c1ccccc1	inactive	inactive	inactive	inactive				
COc1cc2c(cc1OC)C(=O)CC2	inactive	inactive	inactive	inactive				
O=C(O)c1ccccc1C(=O)Nc1ccc(S(=O)(=O)Nc2nccs2)cc1	inactive	inactive	inactive	inactive				
Cc1cc(CC(=O)O)c(C)n1-c1ccc(Cl)cc1	inactive	inactive	inactive	inactive				
CC(C)(C)c1ccc(C=O)cc1	inactive	inactive	inactive	inactive				
Nc1ccc(C(=O)NCC(=O)O)cc1	inactive	inactive	inactive	inactive				
CCN(CC)CCOc1ccc(Cc2ccccc2)cc1	inactive	inactive	inactive	inactive				
CCC1CCCCC1	inactive	inactive	inactive	inactive				
C=CS(=O)(=O)O	inactive	inactive	inactive	inactive				
CNC(C)=O	inactive	inactive	inactive	inactive				
CCCCCCCCCCc1ccccc1	inactive	inactive	inactive	inactive				

Compound	Potency [1]	Potency [2]	Potency [3]	Potency [4]	activity, negative = inhibition [1]	activity change, negative = inhibition [2]	activity change, negative = inhibition [3]	activity change, negative = inhibition [4]
NC(=O)Nc1ccc(Cl)c(Cl)c1	inactive	inactive	inactive	inactive				
Oc1cccc(Nc2ccccc2)c1	inactive	inactive	inactive	inactive				
CCOC(=S)SSC(=S)OCC	inactive	inactive	inactive	inactive				
O=S(=O)(O)c1ccc2cc(O)c(S(=O)(=O)O)cc2c1	inactive	inactive	inactive	inactive				
CC(C)OC(=O)c1cc2c(OCC(O)CNC(C)(C)C)cccc2[nH]1 (configuration not stated)	inactive	inactive	inactive	inactive				
c1ccc(-c2nn[nH]n2)cc1	inactive	inactive	inactive	inactive				
CCN(CC)C(=O)/C(C#N)=C/c1cc(O)c(O)c([N+](=O)[O-])c1	inactive	inactive	inactive	inactive				
CCCCC	inactive	inactive	inactive	inactive				
SCCCCCCCCS	inactive	inactive	inactive	inactive				
Cc1ccnc2ccccc12	inactive	inactive	inactive	inactive				
CC1(C)C(=O)C(C)(C)C1=O	inactive	inactive	inactive	inactive				
OCCCC1CCCCC1	inactive	inactive	inactive	inactive				
COC(C)(C)CC(C)=O	inactive	inactive	inactive	inactive				
CCCCCCCCCCCCN1CCOCC1	inactive	inactive	inactive	inactive				
CN(CCCN1c2ccccc2CCc2ccccc21)CC(=O)c1ccc(Cl)cc1	inactive	inactive	inactive	inactive				
CSSc1ccoc1C	inactive	inactive	inactive	inactive				
CC1CCC(C(C)(C)O)CC1 (configuration not stated)	inactive	inactive	inactive	inactive				
CCN(CC)CCOC(=O)C1(c2ccccc2)CCCC1	inactive	inactive	inactive	inactive				
COc1cc(OC)c2ccc(=O)oc2c1	inactive	inactive	inactive	inactive				
CCN(CC)CCOc1ccc2c(c1)C(=O)c1cc(OCCN(CC)CC)ccc1-2	776 nM (active)	1550 nM (active)	550 nM (active)	5490 nM (active)				
O=C(O)[C@@H]1[C@H]2C[C@H]3c4[nH]c5ccccc5c4CCN3C[C@@H]2CC[C@@H]1O	inactive	inactive	inactive	inactive				
CC(C)NC(=O)c1ccc(C=O)cc1	inactive	inactive	inactive	inactive				

Compound	Potency [1]	Potency [2]	Potency [3]	Potency [4]	activity, negative = inhibition [1]	activity change, negative = inhibition [2]	activity change, negative = inhibition [3]	activity change, negative = inhibition [4]
N[C@H](C(=O)O)[C@@H](O)c1ccc(O)c(O)c1	inactive	inactive	inactive	inactive				
CCCCCc1ccc(N)cc1	inactive	inactive	inactive	inactive				
O=[N+]([O-])c1cccc(I)c1	inactive	inactive	inactive	inactive				
O=C(O)CNC(=O)c1ccc([N+](=O)[O-])cc1	inactive	inactive	inactive	inactive				
COC(=O)[C@@H]1[C@H]2C[C@H]3c4[nH]c5ccccc5c4CCN3C[C@@H]2CC[C@@H]1O	inactive	inactive	inactive	inactive				
CC(=O)OCC1=C(C(=O)O)N2C(=O)[C@@H](NC(=O)Cc3cccs3)[C@H]2SC1	inactive	inactive	inactive	inactive				
COc1ccccc1OCC(O)CN1CCN(CC(=O)Nc2c(C)cccc2C)CC1 (configuration not stated)	inactive	inactive	inactive	inactive				
Cc1cccc([N+](=O)[O-])c1C(=O)O	inactive	inactive	inactive	inactive				
O=C1OC(=O)c2cc([N+](=O)[O-])ccc21	inactive	inactive	inactive	inactive				
COc1ccc(/C=C/S(=O)(=O)NC(=O)c2ccc(C)cc2Cl)cc1	inactive	inactive	inactive	inactive				
C=C(C)C(=O)OC	inactive	inactive	inactive	inactive				
CCCCOC(=O)CC	inactive	inactive	inactive	inactive				
CCC(CC)C(C)CCOC(C)=O (configuration not stated)	inactive	inactive	inactive	inactive				
CCCCCCCC[Si](OCC)(OCC)OCC	inactive	inactive	inactive	inactive				
CN1CCN(CC(=O)N2c3ccccc3C(=O)Nc3cccnc32)CC1					0.44% [at 10.5 µM]	0.584% [at 10.5 µM]	5.87% [at 10.5 µM]	-0.472% [at 10.5 µM]
Cc1ccnc(N)c1	inactive	inactive	inactive	inactive				
O=C(O)Cc1ccc(OCCNC[C@H](O)c2ccccc2)cc1	inactive	inactive	inactive	inactive				
CC/C=C\CCCCCCCCCCOC(C)=O	inactive	inactive	inactive	inactive				
CCCCOc1ccc(N)cc1	inactive	inactive	inactive	inactive				
Cc1ccc(NC(N)=O)cc1	inactive	inactive	inactive	inactive				
CCCCCCCCCCCC(=O)[O][Sn]([CH2]CCC)([CH2]CCC)[O]C(=O)CCCCCCCCCCC	inactive	inactive	inactive	inactive				
NS(=O)(=O)c1cc2c(cc1Cl)NC(C(Cl)Cl)NS2(=O)=O (configuration not stated)	inactive	inactive	inactive	inactive				
